Experimental data taken from PubChem BioAssay (EPA / NIEHS).
Inconclusive results are not listed. The source made the active and inactive calls. Rule for the calls, unless noted: active = hit-call score of the fitted dose curve at least 0.9, where 1 is the maximum; inactive = score below 0.9.

Tests used:
[1] = read-out: Secreted IgG (sIgG), gene 3500; test: BSK_BT_sIgG: BioMAP Diversity Plus: BT Assay for Secreted IgG (sIgG) Biomarker Activity (AID 2284226); details: primary human B cells with PBMC
In short: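 B cells co-cultured with PBMC were dosed with chemical and secreted IgG quantified by ELISA at 24 h. Activity was fitted in the positive direction relative to DMSO as negative control and baseline.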

[2] = read-out: Tumor necrosis factor (Homo sapiens) (UniProt P01375); test: BSK_BT_xTNFa: BioMAP Diversity Plus: BT Assay for Tumor necrosis factor alpha (TNF-alpha) Biomarker Activity (AID 2284230); details: primary human B cells with PBMC
In short: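 Read-out: Luminex xMAP quantitation of secreted TNF-alpha from a B cell/PBMC co-culture 24 h after compound addition. Signal analysed relative to DMSO vehicle, positive fitting direction.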

[3] = read-out: Vascular cell adhesion molecule 1 (VCAM1), VCAM1 (gene 7412); test: BSK_MyoF_VCAM1: BioMAP Diversity Plus: MyoF Assay for Vascular cell adhesion molecule 1 (VCAM1) Biomarker Activity (AID 2284231); details: primary human lung fibroblasts
In short: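 MyoF system, lung fibroblasts; 24 h post-dose; VCAM-1 by ELISA; gain-of-signal fit vs DMSO baseline.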

[4] = read-out: Collagen I, COL1A1 (gene 1277); test: BSK_MyoF_CollagenI: BioMAP Diversity Plus: MyoF Assay for Collagen I Biomarker Activity (AID 2284238); details: primary human lung fibroblasts
In short: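 ELISA readout of Collagen I after 24 h chemical treatment of primary human lung fibroblast cultures; gain of signal scored relative to DMSO vehicle baseline.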

[5] = read-out: Interleukin 17F (IL17F), IL17F (gene 112744); test: BSK_BT_xIL17F: BioMAP Diversity Plus: BT Assay for Interleukin 17F (IL17F) Biomarker Activity (AID 2284243); details: primary human B cells with PBMC
In short: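 Secreted IL-17F, read on LumineX xMAP beads, was taken as the endpoint. Cultures combined human B cells and peripheral blood mononuclear cells, sampled 24 hours after dosing, with DMSO serving as negative control.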

[6] = read-out: Actin alpha 1 (ACTA1), ACTA1 (gene 58); test: BSK_MyoF_ACTA1: BioMAP Diversity Plus: MyoF Assay for Actin alpha 1 (ACTA1) Biomarker Activity (AID 2284244); details: primary human lung fibroblasts
In short: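 Human lung fibroblasts (MyoF system) dosed with test chemical for 24 h; α-SMA measured by ELISA. Gain of signal fitted relative to DMSO negative control as baseline.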

[7] = read-out: Basic fibroblast growth factor (bFGF), FGF2 (gene 2247); test: BSK_MyoF_bFGF: BioMAP Diversity Plus: MyoF Assay for Basic fibroblast growth factor (bFGF) Biomarker Activity (AID 2284246); details: primary human lung fibroblasts
In short: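 Human lung fibroblasts were dosed with chemicals and bFGF was quantified by ELISA 24 h later. Activity was fitted in the gain-of-signal direction relative to DMSO as negative control and baseline. Parallel SRB total-protein staining tracked overt cytotoxicity.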

[8] = read-out: Interleukin-8 (IL8), CXCL8 (gene 3576); test: BSK_MyoF_IL8: BioMAP Diversity Plus: MyoF Assay for Interleukin-8 (IL8) Biomarker Activity (AID 2284261); details: primary human lung fibroblasts
In short: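 Lung fibroblasts (human primary) → chemical exposure → 24 h → IL-8 measured by ELISA. Signal increase scored versus DMSO control.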

[9] = read-out: Decorin, DCN (gene 1634); test: BSK_MyoF_Decorin: BioMAP Diversity Plus: MyoF Assay for Decorin Biomarker Activity (AID 2284265); details: primary human lung fibroblasts
In short: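 ELISA readout of decorin, 24 h post-dosing; primary human lung fibroblast (MyoF) culture; gain-of-signal fit vs DMSO baseline.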

[10] = BSK_MyoF_SRB: Viability Assessment in the BioMAP Diversity Plus: MyoF Assay (AID 2284267); details: primary human lung fibroblasts;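 note: total protein by SRB absorbance in parallel cultures as cytotoxicity measure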
In short: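 Human lung fibroblasts dosed with chemical and assessed 24 h later for overt cytotoxicity in parallel cultures. Total protein quantified by sulforhodamine B staining (0.1% SRB after 10% TCA fixation), read at 560 nm, analysed in positive direction versus DMSO baseline.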

[11] = target: Nuclear receptor subfamily 1 group I member 2 (Homo sapiens) (UniProt O75469); test: NVS_NR_hPXR: NovaScreen (NVS) Nuclear Receptor Binding Assay for human Pregnane X Receptor (PXR) (AID 2283365; active = hit-call score of the fitted dose curve at least 0.9, where 1 is the maximum;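 note: a drop in FRET signal versus DMSO baseline means the compound binds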)
Chain of Nuclear receptor subfamily 1 group I member 2 (Homo sapiens) (O75469 whole entry, looked up): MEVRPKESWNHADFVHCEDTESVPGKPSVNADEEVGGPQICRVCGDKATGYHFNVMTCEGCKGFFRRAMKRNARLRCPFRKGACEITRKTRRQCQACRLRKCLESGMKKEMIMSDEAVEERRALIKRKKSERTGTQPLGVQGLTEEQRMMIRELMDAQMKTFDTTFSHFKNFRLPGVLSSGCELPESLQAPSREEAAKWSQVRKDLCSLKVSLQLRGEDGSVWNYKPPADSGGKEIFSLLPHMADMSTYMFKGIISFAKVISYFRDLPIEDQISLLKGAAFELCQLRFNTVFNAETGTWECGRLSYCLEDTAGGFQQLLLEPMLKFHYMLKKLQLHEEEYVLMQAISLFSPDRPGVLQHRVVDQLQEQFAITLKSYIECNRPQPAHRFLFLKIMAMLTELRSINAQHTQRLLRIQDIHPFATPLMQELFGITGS
In short: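 TR-FRET signal read at 2 h in a cell-free human PXR binding format. DMSO served as negative control and baseline; activity scored as signal loss. Single-concentration duplicate screen (25 uM), then concentration-response follow-up.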

[12] = target: Retinoic acid receptor RXR-alpha (Homo sapiens) (UniProt P19793); test: OT_NURR1_NURR1RXRa_0480: Odyssey Thera (OT) 8-hour HEK293T Protein Complementation Assay for Nurr1/retinoid X receptor (RXR) (AID 2283385; active = hit-call score of the fitted dose curve at least 0.9, where 1 is the maximum)
Chain of Retinoic acid receptor RXR-alpha (Homo sapiens) (P19793 whole entry, looked up, the tested form may be a part): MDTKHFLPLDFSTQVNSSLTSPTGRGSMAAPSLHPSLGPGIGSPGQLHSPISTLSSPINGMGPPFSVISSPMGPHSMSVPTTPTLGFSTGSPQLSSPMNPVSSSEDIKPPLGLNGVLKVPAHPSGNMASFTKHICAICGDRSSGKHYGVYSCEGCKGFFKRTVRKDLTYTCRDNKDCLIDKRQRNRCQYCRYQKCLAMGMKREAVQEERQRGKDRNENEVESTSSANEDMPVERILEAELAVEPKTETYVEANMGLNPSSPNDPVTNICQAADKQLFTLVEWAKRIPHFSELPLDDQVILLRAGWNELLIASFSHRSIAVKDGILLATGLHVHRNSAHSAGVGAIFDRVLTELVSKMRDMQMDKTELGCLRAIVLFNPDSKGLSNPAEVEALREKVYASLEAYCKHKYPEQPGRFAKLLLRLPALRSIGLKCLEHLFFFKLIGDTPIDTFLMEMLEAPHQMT
In short: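 HEK293T cells expressing Nurr1 and RXRα fused to reporter fragments were dosed with compound for 8 hours. Complex formation was read as fluorescence intensity and analysed as gain of signal against DMSO as baseline.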

[13] = target: Retinoic acid receptor RXR-alpha (Homo sapiens) (UniProt P19793); test: OT_NURR1_NURR1RXRa_1440: Odyssey Thera (OT) 24-hour HEK293T Protein Complementation Assay for Nurr1/retinoid X receptor (RXR) (AID 2283386; active = hit-call score of the fitted dose curve at least 0.9, where 1 is the maximum)
In short: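 HEK293T cells were dosed with compound and read 24 h later by fluorescence intensity in a protein-fragment complementation format, where Nurr1–RXRα interaction reconstitutes a split reporter. Activity was fitted as gain of signal relative to DMSO baseline.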

[14] = target: Androgen receptor (Homo sapiens) (UniProt P10275); test: ATG_AR_TRANS: Attagene TRANS-FACTORIAL HepG2 Assay for human Androgen Receptor (AR) (AID 2282973; active = hit-call score of the fitted dose curve at least 0.9, where 1 is the maximum); details: HepG2 Attagene TRANS-FACTORIAL AR reporter transcription
Chain of Androgen receptor (Homo sapiens) (P10275 whole entry, looked up, the tested form may be a part): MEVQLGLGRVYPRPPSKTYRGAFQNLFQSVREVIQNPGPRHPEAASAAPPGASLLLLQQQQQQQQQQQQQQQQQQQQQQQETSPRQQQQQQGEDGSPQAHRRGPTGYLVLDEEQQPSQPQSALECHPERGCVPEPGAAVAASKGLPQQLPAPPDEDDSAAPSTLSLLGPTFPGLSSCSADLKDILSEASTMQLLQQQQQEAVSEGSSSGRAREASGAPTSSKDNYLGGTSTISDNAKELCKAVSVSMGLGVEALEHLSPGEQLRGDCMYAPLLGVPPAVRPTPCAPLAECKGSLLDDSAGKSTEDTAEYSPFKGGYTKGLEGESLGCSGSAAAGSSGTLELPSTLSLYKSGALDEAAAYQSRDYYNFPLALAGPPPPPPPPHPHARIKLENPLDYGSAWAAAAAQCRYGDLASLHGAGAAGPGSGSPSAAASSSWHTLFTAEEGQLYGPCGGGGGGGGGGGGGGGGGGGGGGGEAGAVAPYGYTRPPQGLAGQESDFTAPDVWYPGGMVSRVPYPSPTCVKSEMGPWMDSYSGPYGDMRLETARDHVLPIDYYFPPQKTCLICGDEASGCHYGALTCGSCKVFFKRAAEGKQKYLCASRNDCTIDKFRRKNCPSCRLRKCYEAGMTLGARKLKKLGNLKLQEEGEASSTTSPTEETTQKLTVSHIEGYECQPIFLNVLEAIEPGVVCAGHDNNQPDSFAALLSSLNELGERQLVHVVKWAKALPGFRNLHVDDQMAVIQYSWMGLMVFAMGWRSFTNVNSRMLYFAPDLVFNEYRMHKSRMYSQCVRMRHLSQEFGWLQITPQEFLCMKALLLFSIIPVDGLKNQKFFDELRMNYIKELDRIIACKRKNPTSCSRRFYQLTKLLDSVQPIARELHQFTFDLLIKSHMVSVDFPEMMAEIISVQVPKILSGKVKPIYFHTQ
In short: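 Readout is reporter transcript abundance, quantified by fluorescent RT-PCR products separated on capillary electrophoresis. Human HepG2 liver cells carried transiently transfected NR-Gal4 chimera plus GAL4-UAS reporter constructs and were dosed for 24 h; activity scored upward versus DMSO.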

[15] = target: human Dopamine Transporter (DAT), SLC6A3 (gene 6531) (UniProt Q01959); test: NVS_TR_hDAT: NovaScreen (NVS) Transporter Assay for human Dopamine Transporter (DAT) (AID 2283374; active = hit-call score of the fitted dose curve at least 0.9, where 1 is the maximum;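 note: activity means loss of bound radioligand signal relative to DMSO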)
Chain of human Dopamine Transporter (DAT), SLC6A3 (gene 6531) (Q01959 whole entry, looked up): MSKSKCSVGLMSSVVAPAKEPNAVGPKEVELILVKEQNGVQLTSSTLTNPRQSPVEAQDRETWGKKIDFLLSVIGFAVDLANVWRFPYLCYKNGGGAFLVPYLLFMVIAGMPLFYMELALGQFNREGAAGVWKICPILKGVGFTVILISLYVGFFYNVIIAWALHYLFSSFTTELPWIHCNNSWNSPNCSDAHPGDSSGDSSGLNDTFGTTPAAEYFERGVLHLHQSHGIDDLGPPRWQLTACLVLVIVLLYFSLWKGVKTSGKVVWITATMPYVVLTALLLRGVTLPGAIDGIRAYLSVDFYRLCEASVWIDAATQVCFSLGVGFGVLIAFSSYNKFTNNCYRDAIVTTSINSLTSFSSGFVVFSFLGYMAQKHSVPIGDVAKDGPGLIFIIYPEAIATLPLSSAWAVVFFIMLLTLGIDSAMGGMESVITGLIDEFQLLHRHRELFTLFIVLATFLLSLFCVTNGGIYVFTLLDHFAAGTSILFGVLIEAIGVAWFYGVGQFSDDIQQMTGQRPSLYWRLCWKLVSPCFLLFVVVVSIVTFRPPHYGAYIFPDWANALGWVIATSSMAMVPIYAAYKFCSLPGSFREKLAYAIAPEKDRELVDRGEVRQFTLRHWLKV
In short: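 Test chemicals were first screened in duplicate at 25 uM, with actives retested as concentration series. Displacement of a specific radioligand from cell-free human dopamine transporter was measured after 1 h by filtration and scintillation counting.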

[16] = target: Retinoic acid receptor alpha (Homo sapiens) (UniProt P10276); test: ATG_RARa_TRANS: Attagene TRANS-FACTORIAL HepG2 Assay for human Retinoic Acid Receptor alpha (RARa) (AID 2283005; active = hit-call score of the fitted dose curve at least 0.9, where 1 is the maximum)
Chain of Retinoic acid receptor alpha (Homo sapiens) (P10276 whole entry, looked up, the tested form may be a part): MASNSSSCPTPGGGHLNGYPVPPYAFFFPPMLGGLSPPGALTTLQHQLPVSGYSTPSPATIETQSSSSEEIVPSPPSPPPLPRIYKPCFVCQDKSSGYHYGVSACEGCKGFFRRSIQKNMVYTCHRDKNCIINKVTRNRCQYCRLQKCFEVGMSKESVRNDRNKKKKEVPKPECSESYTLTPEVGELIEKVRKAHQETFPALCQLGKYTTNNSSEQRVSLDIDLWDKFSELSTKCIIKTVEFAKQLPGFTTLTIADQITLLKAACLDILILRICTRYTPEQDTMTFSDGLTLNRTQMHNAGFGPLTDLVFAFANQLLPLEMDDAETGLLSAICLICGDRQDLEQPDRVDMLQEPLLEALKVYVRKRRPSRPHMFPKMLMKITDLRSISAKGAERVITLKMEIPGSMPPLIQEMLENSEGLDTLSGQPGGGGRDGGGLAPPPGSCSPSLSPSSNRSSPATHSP
In short: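 Reporter transcripts, measured by RT-PCR with fluorescent labeling and capillary electrophoresis after 24 h dosing, reflect activity of an exogenous human RARa–GAL4 fusion in transiently transfected HepG2. Fitted for increase relative to DMSO.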

[17] = CEETOX_H295R_MTT_cell_viability: Viability Assessment in the CeeTox HT-H295R MTT Assay (AID 2283718)
In short: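 MTT reduction (0.5 mg/ml, 4 h at 37 C; absorbance at 570 and 650 nm) gave viability as background-corrected percent change versus controls. H295R cells had 48 h forskolin (10 uM) prestimulation, then 48 h chemical exposure at 0.1% DMSO.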

[18] = target: Estrogen receptor beta (Homo sapiens) (UniProt Q92731); test: OT_ER_ERbERb_0480: Odyssey Thera (OT) 8-hour HEK293T Protein-Complementation Assay for Estrogen Receptor-beta/-beta Homodimer (AID 2283357; active = hit-call score of the fitted dose curve at least 0.9, where 1 is the maximum;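 note: active means signal gain over DMSO baseline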)
Chain of Estrogen receptor beta (Homo sapiens) (Q92731 whole entry, looked up, the tested form may be a part): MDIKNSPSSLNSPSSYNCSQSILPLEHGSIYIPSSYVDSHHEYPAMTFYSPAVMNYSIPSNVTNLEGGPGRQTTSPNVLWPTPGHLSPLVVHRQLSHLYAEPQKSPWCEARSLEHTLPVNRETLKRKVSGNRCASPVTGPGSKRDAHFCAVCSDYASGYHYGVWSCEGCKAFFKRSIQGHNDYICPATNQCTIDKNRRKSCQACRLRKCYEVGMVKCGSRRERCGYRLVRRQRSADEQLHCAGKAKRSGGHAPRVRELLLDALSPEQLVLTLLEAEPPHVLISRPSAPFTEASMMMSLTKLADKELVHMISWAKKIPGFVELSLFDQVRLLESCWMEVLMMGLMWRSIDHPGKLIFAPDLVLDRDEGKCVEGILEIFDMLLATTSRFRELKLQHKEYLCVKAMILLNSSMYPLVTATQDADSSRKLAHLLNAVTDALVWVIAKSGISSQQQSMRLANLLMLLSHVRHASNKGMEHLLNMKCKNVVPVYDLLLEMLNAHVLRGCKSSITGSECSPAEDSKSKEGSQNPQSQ
In short: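 Cells (HEK293T, stable ER-beta LBD PCA pair) are treated 8 hours, fixed and Draq5-stained; signal is fluorescence intensity increase relative to vehicle, fitted in the gain direction.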

Measured: AC50

Chain of Tumor necrosis factor (Homo sapiens) (P01375 whole entry, looked up): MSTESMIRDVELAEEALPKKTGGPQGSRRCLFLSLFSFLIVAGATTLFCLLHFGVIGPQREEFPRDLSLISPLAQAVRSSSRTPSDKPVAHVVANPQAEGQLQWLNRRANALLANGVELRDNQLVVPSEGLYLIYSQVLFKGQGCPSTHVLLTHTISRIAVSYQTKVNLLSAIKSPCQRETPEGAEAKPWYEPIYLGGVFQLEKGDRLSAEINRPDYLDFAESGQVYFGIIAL

CC(C)COP(=O)(OCC(C)C)OCC(C)C
inactive: [1] | [2] | [3] | [4] | [5] | [6] | [7] | [8] | [9] | [10]

[CH3][Sn]([CH3])([Cl])[Cl]
inactive: [11] | [12]
active: [13] 82.1 µM

O=C1C(Cl)=C(Cl)C(=O)C(Cl)=C1Cl
inactive: [14]

CCC(C)c1cc(C(C)(C)C)cc(-n2nc3ccccc3n2)c1O (stereo not drawn)
inactive: [14]

CC(C)(c1cc(Cl)c(O)c(Cl)c1)c1cc(Cl)c(O)c(Cl)c1
active: [11] 5.12 µM
inactive: [15]

c1ccc(Nc2ccc3ccccc3c2)cc1
active: [15] 13 µM

CCOC(=O)COc1ccc(Cl)cc1Cl
inactive: [11]

N#CCCCl
inactive: [16]

CC(C)(C)C(O)C(Oc1ccc(-c2ccccc2)cc1)n1cncn1 (stereo not drawn)
inactive: [14] | [17] | [2] | [5] | [8]
active: [15] 13.4 µM | [1] 17.9 µM | [3] 30 µM | [4] 36.9 µM | [6] 34.5 µM | [7] 33.6 µM | [9] 36.5 µM | [10] 32 µM

CCCOC(=O)c1ccccc1C(=O)OCCC
inactive: [2] | [3] | [4] | [5] | [6] | [7] | [8] | [9] | [10]
active: [1] 20 µM

O=C=Nc1ccccc1
inactive: [16] | [13] | [17]

CC(C)(C)C(=O)CCl
inactive: [2] | [4] | [5] | [6] | [7] | [8] | [9] | [10]
active: [1] 8.03 µM | [3] 20 µM

C=CC(=O)OCC(CC)CCCC (stereo not drawn)
active: [9] 0.016 µM
not listed: [11] | [14] | [15] | [16] | [17]
inactive: all other assays above

CN(C)C(=O)C(c1ccccc1)c1ccccc1
inactive: [18] | [11] | [12] | [13]
